The text below walks through data of PubChem BioAssay (EPA / NIEHS).

Calls of active or inactive are those of the source. Rule for the calls: active = hit-call score of the fitted dose curve at least 0.9, where 1 is the maximum; inactive = score below 0.9.

Common to all, as to details: mRNA level, 48 h; actives raise or lower the signal
Read-out in assay [1]: Broad substrate specificity ATP-binding cassette transporter ABCG2 (Homo sapiens) (UniProt Q9UNQ0)
Briefly: LTEA_HepaRG_ABCG2: Life Technologies and Expression Analysis (LTEA) Assay for ABC Transporter (ABCG2) using HepaRG (AID 2283465). In outline: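 Differentiated HepaRG cells were exposed for 48 h in serum-free induction medium to 8 half-log concentrations, top 100 uM, in 0.5% DMSO. ABCG2 mRNA was measured by qRT-PCR, normalized to ACTB, GAPDH and POLR2A, with bidirectional fitting versus DMSO.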

Read-out in assay [2]: Peroxisomal acyl-coenzyme A oxidase 1 (ACOX1) gene, ACOX1 (gene 51)
Briefly: LTEA_HepaRG_ACOX1: Life Technologies and Expression Analysis (LTEA) Assay for Peroxisomal acyl-coenzyme A oxidase 1 (ACOX1) gene using HepaRG (AID 2283467). Summed up: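 HepaRG cells, plated 48 h then switched to serum-free induction medium, were exposed in duplicate for 48 h to 8-point half-log concentrations up to 100 uM in 0.5% DMSO. ACOX1 mRNA was measured by qRT-PCR, normalized to ACTB/GAPDH/POLR2A, and fitted bidirectionally versus DMSO.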

Read-out in assay [3]: Alkaline Phosphatase, Placental (ALPP) gene, ALPP (gene 250)
In words: LTEA_HepaRG_ALPP: Life Technologies and Expression Analysis (LTEA) Assay for Alkaline Phosphatase, Placental (ALPP) gene using HepaRG (AID 2283468). In outline: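 HepaRG cells plated 48 h, then exposed in duplicate for 48 h in serum-free induction medium to 8-point half-log series from 100 uM in 0.5% DMSO. ALPP mRNA by TaqMan qRT-PCR, normalized to ACTB/GAPDH/POLR2A; bidirectional fit versus DMSO.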

Read-out in assay [4]: Bcl-2 (BAD) gene, BAD (gene 572)
In words: LTEA_HepaRG_BAD: Life Technologies and Expression Analysis (LTEA) Assay for Bcl-2 (BAD) gene using HepaRG (AID 2283469). Summed up: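 Differentiated HepaRG cells were exposed in duplicate in 0.5% DMSO for 48 h to eight-point half-log concentrations up to 100 uM. BAD mRNA was measured by Fluidigm TaqMan qRT-PCR, normalized to ACTB, GAPDH and POLR2A, and fitted bidirectionally against DMSO.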

Read-out in assay [5]: Bcl-2 (BAX) gene, BAX (gene 581)
Briefly: LTEA_HepaRG_BAX: Life Technologies and Expression Analysis (LTEA) Assay for Bcl-2 (BAX) gene using HepaRG (AID 2283470). Summed up:
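HepaRG (human liver), 48 h exposure, duplicate wells. 8-pt curve, half-log from 100 uM, 0.5% DMSO. BAX transcript by TaqMan qRT-PCR; ACTB/GAPDH/POLR2A normalization; gain or loss vs DMSO baseline.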

Read-out in assay [6]: adenosine kinase (ADK) gene, ADK (gene 132)
In words: LTEA_HepaRG_ADK: Life Technologies and Expression Analysis (LTEA) Assay for adenosine kinase (ADK) gene using HepaRG (AID 2283471). In outline:
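HepaRG (human liver), 48 h chemical exposure, 8-pt half-log series, top 100 uM, 0.5% DMSO vehicle. Readout: ADK mRNA by qRT-PCR vs housekeeping genes; bidirectional curve fit relative to DMSO baseline.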

Read-out in assay [7]: Alpha-fetoprotein (AFP) gene, AFP (gene 174)
Briefly: LTEA_HepaRG_AFP: Life Technologies and Expression Analysis (LTEA) Assay for Alpha-fetoprotein (AFP) gene using HepaRG (AID 2283472). Summed up: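 HepaRG, single lot; 48 h post-plating -> serum-free induction medium; cpd 8-pt, 100 uM top, half-log, 0.5% DMSO, duplicate, 48 h. RNA -> qRT-PCR AFP, norm ACTB/GAPDH/POLR2A. Bidirectional fit vs DMSO.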

Read-out in assay [8]: Apoptosis regulator Bcl-2 (Homo sapiens) (UniProt P10415)
In words: LTEA_HepaRG_BCL2: Life Technologies and Expression Analysis (LTEA) Assay for Bcl-2 gene using HepaRG (AID 2283475). In outline: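 HepaRG, plated 48 h then switched to serum-free induction medium; dosed 48 h, 8 conc. (max 100 uM, half-log steps), duplicate, 0.5% DMSO. Lysis in RLT, RNA isolated, TaqMan qRT-PCR for BCL2; ACTB/GAPDH/POLR2A normalisation; bidirectional fit vs DMSO.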

Read-out in assay [9]: Bcl-2 (BID) gene, BID (gene 637)
In words: LTEA_HepaRG_BID: Life Technologies and Expression Analysis (LTEA) Assay for Bcl-2 (BID) gene using HepaRG (AID 2283476). In outline: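 Transcript levels of BID, measured by qRT-PCR and normalized to three housekeeping genes, were fitted bidirectionally against DMSO controls. Cells were HepaRG, dosed 48 h at up to 100 uM.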

Read-out in assay [10]: Caspase-3 (Homo sapiens) (UniProt P42574)
Briefly: LTEA_HepaRG_CASP3: Life Technologies and Expression Analysis (LTEA) Assay for cysteine-aspartic acid protease (CASP3) using HepaRG (AID 2283477). Summed up: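 Differentiated HepaRG cells, plated 48 h, were treated in duplicate in serum-free induction medium for 48 h with eight half-log concentrations up to 100 uM in 0.5% DMSO. CASP3 mRNA measured by qRT-PCR, normalized to ACTB, GAPDH, POLR2A.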

Read-out in assay [11]: Cytochrome P450 (CYP24A1), CYP24A1 (gene 1591)
In words: LTEA_HepaRG_CYP24A1: Life Technologies and Expression Analysis (LTEA) Assay for Cytochrome P450 (CYP24A1) using HepaRG (AID 2283478). Summed up: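 HepaRG cells plated 48 h, then exposed in duplicate in serum-free induction medium for 48 h to 8-point half-log series from 100 uM in 0.5% DMSO. CYP24A1 mRNA by Fluidigm qRT-PCR, normalized to ACTB, GAPDH, POLR2A; bidirectional fit versus DMSO.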

Read-out in assay [12]: Cytochrome P450 (CYP1A2), CYP1A2 (gene 1544)
Briefly: LTEA_HepaRG_CYP1A2: Life Technologies and Expression Analysis (LTEA) Assay for Cytochrome P450 (CYP1A2) using HepaRG (AID 2283479). Summed up:
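Differentiated human HepaRG cells in serum-free induction medium exposed 48 hours in duplicate to 8 half-log concentrations from 100 uM, 0.5% DMSO. CYP1A2 mRNA quantified by qRT-PCR, normalized to ACTB, GAPDH and POLR2A; bidirectional fitting versus DMSO.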

Read-out in assay [13]: cysteine-aspartic acid protease (CASP8), CASP8 (gene 841)
Briefly: LTEA_HepaRG_CASP8: Life Technologies and Expression Analysis (LTEA) Assay for cysteine-aspartic acid protease (CASP8) using HepaRG (AID 2283480). In outline:
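Differentiated HepaRG cells in serum-free induction medium, 48 h exposure, eight-point half-log series from 100 uM in 0.5% DMSO, duplicates. CASP8 mRNA by qRT-PCR, normalized to ACTB, GAPDH, POLR2A; bidirectional fit versus DMSO.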

Read-out in assay [14]: Cytochrome P450 (CYP2B6), CYP2B6 (gene 1555)
In words: LTEA_HepaRG_CYP2B6: Life Technologies and Expression Analysis (LTEA) Assay for Cytochrome P450 (CYP2B6) using HepaRG (AID 2283481). Summed up:
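Differentiated human HepaRG cells in serum-free induction medium, dosed in duplicate for 48 h over 8 half-log concentrations topping at 100 uM (0.5% DMSO). CYP2B6 mRNA measured by TaqMan qRT-PCR, normalized to ACTB, GAPDH, POLR2A; bidirectional fit versus DMSO.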

Read-out in assay [15]: Cytochrome P450 2C19 (Homo sapiens) (UniProt P33261)
In words: LTEA_HepaRG_CYP2C19: Life Technologies and Expression Analysis (LTEA) Assay for CYP2C19 using HepaRG (AID 2283482). In outline:
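Differentiated HepaRG cells in serum-free induction medium exposed 48 h in duplicate, 8 concentrations from 100 uM by half-log steps in 0.5% DMSO. CYP2C19 mRNA measured by TaqMan qRT-PCR, normalized to ACTB, GAPDH, POLR2A. Bidirectional fit versus DMSO.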

Read-out in assay [16]: CYP2C8 (gene 1558)
Briefly: LTEA_HepaRG_CYP2C8: Life Technologies and Expression Analysis (LTEA) Assay for CYP2C8 using HepaRG (AID 2283483). In outline:
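Differentiated HepaRG cells in serum-free induction medium exposed 48 h in duplicate to 8 half-log concentrations from 100 uM in 0.5% DMSO. CYP2C8 mRNA by qRT-PCR normalized to ACTB, GAPDH, POLR2A; bidirectional fit versus DMSO.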

Read-out in assay [17]: CYP2C9 (gene 1559)
Briefly: LTEA_HepaRG_CYP2C9: Life Technologies and Expression Analysis (LTEA) Assay for CYP2C9 using HepaRG (AID 2283484). Summed up: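 Differentiated human HepaRG cells in serum-free induction medium were exposed 48 h to chemicals in 8-point half-log series from 100 uM (0.5% DMSO), in duplicate. CYP2C9 mRNA was measured by qRT-PCR, normalized to ACTB/GAPDH/POLR2A, with bidirectional fitting versus DMSO.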

Read-out in assay [18]: BCL2L11 (gene 10018)
Briefly: LTEA_HepaRG_BCL2L11: Life Technologies and Expression Analysis (LTEA) Assay for Bcl-2 (BCL2L11) gene using HepaRG (AID 2283473). In outline:
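Differentiated human HepaRG cells were exposed 48 h in serum-free induction medium to eight half-log concentrations up to 100 uM in 0.5% DMSO, in duplicate. BCL2L11 mRNA was quantified by TaqMan qRT-PCR, normalized to ACTB, GAPDH and POLR2A; induction or repression fitted versus DMSO.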

Read-out in assay [19]: ATP-citrate lyase (ACLY), ACLY (gene 47)
Briefly: LTEA_HepaRG_ACLY: Life Technologies and Expression Analysis (LTEA) Assay for ATP-citrate lyase (ACLY) using HepaRG (AID 2283466). Summed up:
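Differentiated HepaRG cells exposed 48 h in serum-free induction medium to eight half-log concentrations up to 100 uM in 0.5% DMSO, duplicates. Transcript measured by Fluidigm TaqMan qRT-PCR, normalized to ACTB, GAPDH, POLR2A; bidirectional fit versus DMSO.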

Apoptosis regulator Bcl-2 (Homo sapiens), sequence (P10415 whole entry, looked up): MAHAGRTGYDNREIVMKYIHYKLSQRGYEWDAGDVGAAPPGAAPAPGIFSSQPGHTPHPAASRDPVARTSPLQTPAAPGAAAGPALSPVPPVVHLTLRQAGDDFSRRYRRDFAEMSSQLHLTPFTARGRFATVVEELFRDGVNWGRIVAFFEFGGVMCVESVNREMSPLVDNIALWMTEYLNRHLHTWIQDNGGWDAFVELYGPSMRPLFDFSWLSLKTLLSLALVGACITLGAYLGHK
Caspase-3 (Homo sapiens), sequence (P42574 whole entry, looked up): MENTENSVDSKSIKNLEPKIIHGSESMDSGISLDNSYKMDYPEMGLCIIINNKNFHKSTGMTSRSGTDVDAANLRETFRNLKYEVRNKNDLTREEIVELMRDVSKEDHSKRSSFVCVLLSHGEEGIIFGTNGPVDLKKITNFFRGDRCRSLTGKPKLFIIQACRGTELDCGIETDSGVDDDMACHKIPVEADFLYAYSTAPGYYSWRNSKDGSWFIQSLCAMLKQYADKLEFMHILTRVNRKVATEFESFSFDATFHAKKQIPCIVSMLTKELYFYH
Cytochrome P450 2C19 (Homo sapiens), sequence (P33261 whole entry, looked up): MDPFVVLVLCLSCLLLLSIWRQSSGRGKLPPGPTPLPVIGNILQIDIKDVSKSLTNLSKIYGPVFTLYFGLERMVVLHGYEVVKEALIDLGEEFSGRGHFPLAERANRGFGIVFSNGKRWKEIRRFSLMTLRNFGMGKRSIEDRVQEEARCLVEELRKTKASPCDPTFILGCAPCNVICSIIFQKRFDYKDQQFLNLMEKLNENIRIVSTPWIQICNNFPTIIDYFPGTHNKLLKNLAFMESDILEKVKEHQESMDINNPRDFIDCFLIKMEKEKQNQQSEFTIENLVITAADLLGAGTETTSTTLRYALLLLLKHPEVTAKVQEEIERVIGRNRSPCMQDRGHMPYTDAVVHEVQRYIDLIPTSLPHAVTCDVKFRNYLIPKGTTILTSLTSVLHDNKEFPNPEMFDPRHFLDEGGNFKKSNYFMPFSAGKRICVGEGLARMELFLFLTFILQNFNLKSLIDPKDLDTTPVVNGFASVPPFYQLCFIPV
Broad substrate specificity ATP-binding cassette transporter ABCG2 (Homo sapiens), sequence (Q9UNQ0 whole entry, looked up): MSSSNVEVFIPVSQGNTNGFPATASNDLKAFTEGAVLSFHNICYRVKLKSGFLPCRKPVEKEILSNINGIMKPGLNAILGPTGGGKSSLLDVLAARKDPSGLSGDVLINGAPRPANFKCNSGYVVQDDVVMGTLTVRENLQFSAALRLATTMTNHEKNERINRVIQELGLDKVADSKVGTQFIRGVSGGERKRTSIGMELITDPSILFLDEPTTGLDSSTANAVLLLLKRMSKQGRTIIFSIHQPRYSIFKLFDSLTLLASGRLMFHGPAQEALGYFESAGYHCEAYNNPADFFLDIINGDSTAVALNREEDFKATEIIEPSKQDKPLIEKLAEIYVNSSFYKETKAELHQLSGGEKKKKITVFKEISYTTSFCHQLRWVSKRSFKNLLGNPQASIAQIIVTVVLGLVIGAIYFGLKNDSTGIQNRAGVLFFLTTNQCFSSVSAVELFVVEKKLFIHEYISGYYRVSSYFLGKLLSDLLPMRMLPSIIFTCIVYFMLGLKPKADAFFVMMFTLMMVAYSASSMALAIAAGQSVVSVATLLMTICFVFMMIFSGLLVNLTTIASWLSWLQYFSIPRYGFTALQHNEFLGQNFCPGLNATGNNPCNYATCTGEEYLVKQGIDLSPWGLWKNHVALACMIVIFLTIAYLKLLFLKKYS

Consider `OC(c1ccc(Cl)cc1)(c1cncnc1)c1ccccc1Cl` (configuration not stated), for which the result in assay [1], in assay [4], in assay [6], in assay [9], in assay [10] and in assay [11] was inactive. In addition, the AC50 in assay [2] was 92.8 µM (active); in assay [3] it was 61.5 µM (active); in assay [5] it was 66.4 µM (active); in assay [7], 80 µM (active); in assay [8], 75.1 µM (active); in assay [12] it was 86.6 µM (active). Moreover, the AC50 was 50 µM (active) in assay [13]; 91.3 µM (active) in assay [14]; 89.6 µM (active) in assay [15]; 83.6 µM (active) in assay [16]; 83.7 µM (active) in [17].
Turning to `CCCC1COC(Cn2cncn2)(c2ccc(Cl)cc2Cl)O1` (configuration not stated), the AC50 in assay [1] was 22.2 µM (active); in [2], 25.9 µM (active); in assay [3], 25.6 µM (active); in assay [5], 81 µM (active); in assay [7] it was 24 µM (active); in assay [8], 33.7 µM (active). Also, the AC50 was 50 µM (active) in [12]; 30.9 µM (active) in assay [14]; 74.5 µM (active) in [15]; 36.4 µM (active) in [16]; 34.8 µM (active) in assay [17]. For the same compound, the compound was classed as inactive in assay [4], in [6], in [18], in assay [9], in assay [10] and in assay [11]. In addition, the result in [13] was inactive.
With `CC1=C(C(=O)Nc2ccccc2)SCCO1`, the outcome in assay [19], in assay [2], in assay [3], in assay [4], in assay [5] and in assay [6] was inactive. Moreover, the compound was called inactive in [7], in assay [8], in assay [9], in [10], in assay [11] and in assay [13]. In addition, the outcome in assay [15], in assay [16] and in assay [17] was inactive. Also, the values for the AC50 in [12] and in assay [14] were 50 µM (active) and 45 µM (active), respectively.
